High-throughput results: PubChem BioAssay, National Center for Advancing Translational Sciences (NCATS)
DT40 TDP1 CPT – growth inhibition of DT40 Tdp1-/-;hTDP1 cells with camptothecin (screen for TDP1 inhibitors) | Potency, µM (top dose mostly 46.2 µM), hits mostly inhibitors | AID 686979 | 420,000 tested, 12% active | chicken DT40 Tdp1-/-;hTDP1 cells + 20 nM CPT, ATP luminescence, 48 h; further: nearly all actives have a fitted effect of over 55% in size
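Chicken DT40 Tdp1-/- cells stably complemented with human TDP1 were seeded at 400 cells/well in medium containing 20 nM camptothecin, exposed to pin-transferred compounds, and grown at 37 °C for at least 48 hr. Viability was read as ATP luminescence.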
SW480 rereplic – DNA re-replication induction in SW480 cells; SW480 DNA re-replication, Hoechst DNA content imaging, 48 h; Potency, µM (series often up to 46.1 µM), most hits filed as activators; 340,000 tested, 1.8% active; further: nearly all actives have a fitted effect of over 55% in size
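Treated cells incubate 48 hr (37 C, 5% CO2), are stained 40 min with Hoechst, and nuclear fluorescence is enumerated; a rise in nuclei with high DNA signal marks re-replication.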
DT40 TDP1 no CPT – qHTS for Inhibitors of human tyrosyl-DNA phosphodiesterase 1 (TDP1): qHTS in cells in absence of CPT; DT40 Tdp1-/- hTDP1 cells, no CPT, ATP luminescence, 48 h; Potency, µM (titrated, usually from 46.2 µM), actives largely listed as inhibitors; 420,000 tested, 15% active; AID 686978, 2013; further: nearly all actives have a fitted effect of over 55% in size
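Chicken DT40 Tdp1-/- cells stably complemented with human TDP1 were seeded at 400 cells/well with DMSO in place of 20 nM camptothecin. After compound pinning, cells grew at least 48 hr at 37 °C; viability read by CellTiter-Glo luminescence.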
IL-1B inflam inh – inhibitors of inflammasome signaling (IL-1 beta secretion); 360,000 tested, 4.7% active; THP-1 LPS/ATP IL-1B secretion, AlphaLISA, 16 h; active compounds read low; activity change, % at 57.5 µM; in the data active means activity change below about -50%; inconclusive means mostly about -30% to -49%
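THP-1 cells pretreated 1 hr with compounds (up to 57.5 uM final), then stimulated with LPS (250 ng/mL final) plus ATP (1.25 mM final); secreted IL-1B measured by AlphaLISA after 16 hr, decreased signal indicating inhibition.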
BCR signal inh – blocks chronic active B-cell receptor signaling. 340,000 tested, 0.05% active. Potency, µM (series often up to 46.1 µM), most hits filed as inhibitors. AID 493014. ABC-DLBCL IkBa-CBG/CBR reporter, luminescence ratio, 4 h; active means well fitted inhibition curve with a large enough effect in the signal ratio, with a control signal flat, not every such curve was filed as active; inconclusive means small, poorly fitted or top-dose-only effect, or effect the other way, or a change in a side signal; the % refers to the signal ratio
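Concentration-response series (up to 46 uM) were applied to TMD8 dual-reporter cells for 4 h at 37C with doxycycline. Green/red ratio, after filter-overlap correction, defined %Activity; red signal alone was normalised to basal cells and zero luminescence.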
MCF10A rerep – induces DNA re-replication in MCF 10a normal breast cells. 350,000 tested, 2.9% active. AID 624296. MCF 10A DNA re-replication, Hoechst nuclear intensity, 48 h. Potency, µM (top dose mostly 46.1 µM), hits mostly activators; further: nearly all actives have a fitted effect of over 50% in size
Numbers stand for hits; i = inactive; ? = inconclusive; nt = not tested or not shown; [ ] = remark or other dose. Shown are actives, neighbours in structure and some others; about 19% of the full set was active somewhere. Unless noted, the call rests on the fitted dose curve; in most records, active means well fitted curve in the direction sought with a large enough effect; inconclusive means small, poorly fitted or top-dose-only effect, or another doubt; inactive means no such curve, though single readings can be large; an effect the other way counts as inactive or inconclusive.

SMILES	DT40 TDP1 CPT	SW480 rereplic	DT40 TDP1 no CPT	IL-1B inflam inh	BCR signal inh	MCF10A rerep
O=C1NCCN1CCN1CCC(c2cn(-c3ccc(F)cc3)c3ccc(Cl)cc23)CC1	3µM	nt	2.7µM	nt	nt	nt
C[C@H](CO)N1C[C@H](C)[C@@H](CN(C)S(C)(=O)=O)Oc2ccc(NC(=O)NC3CCCCC3)cc2C1=O	i	i	i	i	i	i
CC(=O)c1ccc(N2CCN(C(=O)c3n[nH]c4ccccc34)CC2)cc1	?	i	?	i	i	i
COC(=O)C(CCSC)NC(=O)C1CCN(c2ncnc3c2nc2n3CCCCC2)CC1 (stereo not given)	i	nt	i	nt	nt	nt
COC(=O)C(=O)Nc1nnc(COc2ccccc2)s1	i	i	i	i	i	?
O=S(=O)(c1cccc2ccccc12)N1CCC2CC1c1cc(Cl)ccc12 (stereo not given)	?	?	?	i	nt	?
N#Cc1cn(Cc2ccco2)c(=O)[nH]c1=O	i	i	i	i	nt	i
Cc1ccc(C)c(N2CCN(C(=O)c3cc4cc5ccc(C)cc5nc4o3)CC2)c1	i	nt	?	nt	nt	nt
Cc1ccc(NC(=O)c2c(C)oc3ccc(O)c(CN4CCCCCC4)c23)cc1	15µM	nt	16µM	nt	nt	nt
COC(=O)/C=c1\[nH]c2nnc(C)n2c1=O	i	i	i	i	i	i
NC1=NC[C@H](c2ccccc2)N1CCc1cc(C(F)(F)F)cc(C(F)(F)F)c1	18.4µM	?	20.6µM	?	?	?
O=C(CNC(=S)N(Cc1ccccc1F)C1CCCCC1)NCC1CCCO1 (stereo not given)	?	i	?	-68.2	i	i
CCCC(C(=O)NC(C)(C)C)N(Cc1ccccc1Cl)C(=O)c1snc(C(N)=O)c1N (stereo not given)	?	?	?	i	i	13µM
CCc1ccc2oc(C(=O)NCc3ccncc3)c(C)c2c1	18.4µM	i	14.6µM	-66.4	i	i
COc1cccc(-c2oc3ccc(C)cc3c(=O)c2O)c1	21µM	nt	13µM	nt	nt	nt
O=C(Cn1cnc2ccccc2c1=O)N1CCN(c2ccccc2)CC1	i	i	i	i	i	i
COCCn1c(N)c(N(Cc2ccccc2)C(=O)C(C)Oc2ccc(Br)cc2)c(=O)[nH]c1=O (stereo not given)	i	nt	?	i	nt	nt
O=C(Cc1ccc(NC(=O)N2CCSc3ncccc32)cc1)NCc1cccc(Cl)c1	?	nt	21µM	nt	nt	nt
OCC[C@@H]1C[C@@H](O)[C@H](O)[C@@]2(Cc3ccccc3CCO2)O1	i	i	i	i	i	i
O=C(CSc1nc2nccnc2c(=O)n1CCc1c[nH]c2ccccc12)Nc1ccccc1	21µM	nt	15µM	nt	nt	nt
COc1ccc(S(=O)(=O)/N=C2\C=C(Nc3ccc(O)cc3)C(=O)c3ccccc32)cc1	0.82µM	16.4µM	1.46µM	-96.2	?	4.61µM
CCCc1nnc(NC(=O)CCC(=O)Nc2ccc(Cl)cc2)s1	i	i	i	i	i	i
CN(C)CCCNc1nc(-c2ccc(Cl)cc2)nc2ccccc12	?	i	?	-62	?	i
O=C(NCc1ccccc1CN1CCCC1)c1ccc(S(=O)(=O)Nc2ccccc2)cc1	20.6µM	nt	13µM	?	nt	nt
COc1ccc(-c2nc(C(N)=O)c3[nH]c(=O)n(-c4ccccc4OC)c3n2)c(OC)c1	?	i	16µM	i	?	i
SMILES	DT40 TDP1 CPT	SW480 rereplic	DT40 TDP1 no CPT	IL-1B inflam inh	BCR signal inh	MCF10A rerep
CCc1ccc(NC(=O)C(=O)NCC(c2ccc3c(c2)OCO3)N2CCN(C)CC2)cc1 (stereo not given)	?	nt	16µM	nt	nt	nt
Cc1ccc(CNC(=O)c2ccc3c(c2)NC(=O)C(N2CCOCC2)S3)cc1 (stereo not given)	?	i	?	-77	i	i
CC(=O)c1ccc(OCc2cc(C(=O)N(C)C(C)c3nccs3)no2)cc1 (stereo not given)	16µM	i	?	i	?	i
CCN1CCN(Cc2c(O)ccc3oc(C)c(C(=O)Nc4ccc(OC)c(Cl)c4)c23)CC1	23.1µM	nt	?	nt	nt	nt
O=C(CN1C(=O)C2CCCCN2c2ccc(C(=O)N3CCCC3)cc21)NCc1ccc(F)cc1 (stereo not given)	i	nt	i	nt	nt	nt
Cc1cc(NC(=O)CSc2nc3c(sc4ccccc43)c(=O)n2CCc2ccccc2)n[nH]1	?	i	?	i	i	i
CCCCN(C)C(=O)C1CCCN(c2ncnc3onc(-c4ccc(F)cc4)c23)C1 (stereo not given)	15µM	nt	23µM	nt	nt	nt
CCN(CC)Cc1c(C(=O)N/N=C/c2ccccn2)nnn1-c1nonc1N	i	i	i	i	i	i
COc1cccc(C(=O)Nc2ncc3c(n2)CC(c2ccc(OC)cc2OC)CC3=O)c1 (stereo not given)	2.91µM	6.51µM	4.11µM	i	?	2.31µM
COc1ccc(OC)c(N(CC(=O)Nc2ccc3c(c2)OCO3)S(=O)(=O)c2ccccc2)c1	26µM	i	?	i	?	i
CCOc1ccc(C(=O)NCCS(=O)(=O)N2CCN(c3cccc(Cl)c3)CC2)cc1	?	nt	i	nt	i	nt
NNC(=S)NC1CCCCC1	6.5µM	i	5.8µM	i	?	i
COc1ccc(C(CC(=O)c2ccc3c(c2)OCO3)C(=O)O)cc1OC (stereo not given)	i	nt	i	i	nt	nt
CN(C)CCC=C1c2ccccc2C(C)(C)c2ccccc21	?	?	?	nt	nt	30µM
CO[C@H]1C[C@@H]2CC[C@@H](C)[C@@](O)(O2)C(=O)C(=O)N2CCCC[C@H]2C(=O)O[C@H]([C@H](C)C[C@@H]2CC[C@@H](O)[C@H](OC)C2)CC(=O)[C@H](C)C=C(C)[C@@H](O)[C@@H](OC)C(=O)[C@H](C)C[C@H](C)C=CC=CC=C1C	nt	nt	nt	nt	i	nt
O=C(COc1ccc([N+](=O)[O-])cc1Cl)NCCN1C(=O)CSC1=O	i	i	i	i	i	i
OCC[C@@H]1C[C@H](O)[C@@H](O)[C@@]2(OCCCc3cc(C(F)(F)F)ccc32)O1	i	nt	i	i	nt	nt
CCc1nc2ccc(C(=O)N3CCN(C(=O)c4ccco4)CC3)cn2c1N(CCC(C)C)CCN(C)C	i	nt	i	i	nt	nt
CN(C)CCNc1ccc(Cl)cc1[N+](=O)[O-]	i	i	i	i	i	i
COc1ccc(CC(=O)Nc2ccc(S(=O)(=O)N3CCCCC3)cc2)cc1OC	?	i	?	i	i	i
COc1ccccc1CCNC(=O)CNC(=O)c1ccc2ccccc2c1	?	i	?	i	?	i
O=C(CCNC(=O)c1ccccc1)NNC(=O)COc1ccccc1Cl	i	i	i	i	i	i
COc1cc(/C=C/C(=O)OCC(=O)Nc2cc(S(=O)(=O)N3CCCC3)ccc2Cl)cc(OC)c1OC	?	i	?	i	i	i
COC(=O)CSc1nc(N2CCCCC2)c2c(c1C#N)CCCC2	?	i	23.1µM	i	i	i[9.22 µM]
